Data from PubChem BioAssay (NCATS).
Records with an inconclusive call do not appear. Calls of active or inactive are those of the source. Calls follow the shape of the dose curve; as a rule, active = well fitted inhibition curve with a large enough effect; inconclusive = small, poorly fitted or top-dose-only effect; inactive = flat fitted curve, though single readings scatter. Where a SMILES comes first, the peptide text is derived from it. The star is where a group is joined. Cbz = O=C(OCc1ccccc1)*; CH2F = FC*

Tested on: Zika virus NS2B-NS3 protease
Test: Primary screen GU AMC qHTS for Zika virus inhibitors (AID 1347154);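 also: 0% = no-inhibitor control and -100% = no-enzyme control; nearly all actives have a fitted effect of over 70% in size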
Settings: Zika NS2B-NS3 unlinked protease, AMC fluorogenic substrate; series mostly up to 54.1 µM; activity change, negative = inhibition: at the top concentration
Outline: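 Fluorogenic AMC-substrate cleavage by noncovalent NS2B-NS3 protease complex (25 nM, pH 8.0 Tris buffer with Tween 20) followed for 15 minutes at room temperature (~20% conversion). Percent inhibition from ex340/em450 signal change, fitted by 4-parameter Hill equation.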

Activity change, negative = inhibition, inactive:
CCCCCCCC/C=C\CCCCCCCC(=O)OC[C@@H](O)COP(=O)(O)O 20.5% [at 6.83 µM], Nc1ncnc2c1ncn2[C@@H]1O[C@H](C(=O)NC2CC2)[C@@H](O)[C@H]1O 13.2%, [C-]#[N+]c1cc(-c2ccncc2)c(C)[nH]c1=O 10.4% [at 104 µM], O=c1ncccn1[C@@H]1O[C@H](CO)C(O)[C@@H]1O (some centres undefined) 21.7%, C=CCn1c(=O)c2c(nc(-c3ccccc3)n2C)n(C)c1=O -12.8%, CCCCCCCC/C=C\C/C=C\C/C=C\CCCC(=O)NCCO 9.89% [at 6.83 µM], NC(C(=O)O)c1cc(O)cc(O)c1 (centres undefined) 0.869%, COC(=O)C1=C(C)NC(C)=C(C(=O)NCCCN2CCC(c3ccccc3)(c3ccccc3)CC2)C1c1ccc([N+](=O)[O-])cc1 (centres undefined) 0.401%, CCCCC/C=C\C/C=C\C/C=C\C=C\[C@@H](O)CCCC(=O)O 0.663% [at 0.59 µM], O=C(O)c1ccncc1 4.68%, CCCCC/C=C\C\C=C/C=C/C=C/[C@@H](SC[C@H](N)C(=O)O)[C@@H](O)CCCC(=O)O 5.9% [at 0.59 µM], CCCCCCCCCCCCCCCCCCOC[C@H](COP(=O)([O-])OCC[N+](C)(C)C)OC(C)=O 10.6% [at 6.83 µM], COC(=O)C[C@H](NC(=O)[C@H](C)NC(=O)[C@@H](NC(=O)OCc1ccccc1)C(C)C)C(=O)CF (Cbz-Val-Ala-Asp(OMe)-CH2F) 4.93%, NCCn1oc(=O)[nH]c1=O 10.5%, COC(=O)[C@H]1C2CC3c4[nH]c5ccccc5c4CCN3CC2CC[C@@H]1O (some centres undefined) -13.6%, c1ccc(Oc2nc(NC3CCCCC3)c3[nH]cnc3n2)cc1 -3.56%, Nc1ncnc2c1ncn2[C@@H]1O[C@H](COP(=O)(O)OP(=O)(O)OC[C@H]2OC(O)[C@H](O)[C@@H]2O)[C@@H](O)[C@H]1O (some centres undefined) -5.42%, CC(=O)OCOC(=O)CN(CC(=O)OCOC(C)=O)c1ccccc1OCCOc1ccccc1N(CC(=O)OCOC(C)=O)CC(=O)OCOC(C)=O 11.3% [at 25.8 µM], CCCCCCCCCCCCCCCCCCc1ccc(C(=O)/C=C/C(=O)O)cc1 11.9%, NC(N)=NCCNS(=O)(=O)c1cccc2cnccc12 -1.22%, CC(C)n1nnc2cc(C(=O)O)ccc21 24.9%, CCCCC[C@H](O)/C=C/[C@@H]1[C@@H](C/C=C\CCCC(=O)O)[C@@H](O)C[C@@H]1O 11.6% [at 6.83 µM], CNC(=O)[C@H]1O[C@@H](n2cnc3c(N)ncnc32)[C@H](O)[C@@H]1O 7.95%, NC(C(=O)O)[C@H](O)C(=O)O (some centres undefined) -0.61%, COC(=O)[C@H](Cc1ccc(C#Cc2ccccc2)cc1)NC(=O)C[C@H]1CCCN(C(=N)N)C1 7%, CCCCCCCCCCCCCCCC(=O)OCC(COP(=O)(O)O)OC(=O)CCCCCCCCCCCCCCC (centres undefined) 13.2% [at 6.83 µM], CC(C)=CCN1CCC2(CCc3ccccc32)CC1 2.32%, COC(=O)c1csc(C(=O)c2c[nH]c3ccccc23)n1 -5.7%, NC(C(=O)O)c1cccc(O)c1 (centres undefined) 10.1%, CC(N)(C(=O)O)c1ccc(-c2nn[nH]n2)cc1 (centres undefined) -10.5%, N#Cc1ccccc1OCC(O)CNCCNC(=O)Nc1ccccc1 (centres undefined) -9.04%, Cc1nc(N=Nc2cc([N+](=O)[O-])ccc2Cl)c(COP(=O)(O)O)c(C=O)c1O -17.6%, c1ccc2[nH]c(NCCCc3cnc[nH]3)nc2c1 11.8%, NS(=O)(=O)c1nn2cc(-c3ccccc3)nc2s1 -0.03%, CC1c2ccccc2CN1CC1=NCCN1 (centres undefined) -1.7%, CCCCC/C=C/C=C1/C(=O)C=C[C@@H]1C/C=C\CCCC(=O)O 2.18% [at 6.83 µM], CCCCC/C=C\C/C=C\CCCCCCCC(=O)O[C@@H](CO)COC(=O)CCCCCCCCCCCCCCCCC 7.9% [at 6.83 µM], C[C@H](NC(=O)CNC(=O)[C@@H](NC(=O)[C@H](Cc1ccccc1)NC(=O)CNC(=O)CNC(=O)[C@@H](N)Cc1ccccc1)[C@@H](C)O)C(=O)N[C@@H](CCCN=C(N)N)C(=O)N[C@@H](CCCCN)C(=O)N[C@@H](CO)C(=O)N[C@@H](C)C(=O)N[C@@H](CCCN=C(N)N)C(=O)N[C@H](CN)CCCCN (HELM PEPTIDE1{F.G.G.F.T.G.A.R.K.S.A.R.[NCCCC[C@@H](CN)N[*:1]]}$$$$V2.0) 1.78% [at 6.83 µM], CC(N)(C(=O)O)c1ccc(P(=O)(O)O)cc1 (centres undefined) -1.27%
